# Test results taken from PubChem BioAssay (NCATS).
# Inconclusive results are not listed. A call without a number means that no potency is given here. Values without a mark were called inactive. The source made the active and inactive calls. Unless noted, calls follow the shape of the dose curve; as a rule, active = well fitted curve in the direction sought with a large enough effect; inconclusive = small, poorly fitted or top-dose-only effect, or another doubt; inactive = no such curve, though single readings can be large; an effect the other way counts as inactive or inconclusive. Where a SMILES comes first, the peptide text is derived from it.
# Columns and labels:
# [1] = qHTS to identify inhibitors of the type 1 interferon - major histocompatibility complex class I in skeletal muscle: primary screen against the NCATS Pharmaceutical Collection (AID 1347407);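 also: luminescence of HiBiT knocked into endogenous HLA-B as interferon-induced MHC class I level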; also: potency is read from the fitted curve at half-maximal effect
# In short: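 Immortalized human myoblasts (C25cl48) with HiBiT knocked into endogenous HLA-B*08:01 were stimulated with 4 ng/ml IFN-beta and treated with compounds (8-point, 1:5, top 46 uM final) for 24 h at 37 C; HiBiT lytic luminescence read.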
# [2] = molecular target: Protein phosphatase 1D (Homo sapiens) (UniProt O15297); test: RapidFire Mass Spectrometry qHTS Assay for Modulators of WT P53-Induced Phosphatase 1 (WIP1) (AID 1347424);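 also: amount of dephosphorylated VEPPL-S-QETFS peptide product formed by WIP1; series mostly up to about 63 µM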
# In short: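 WIP1 (10 nM final) was preincubated 1 h at room temperature with compounds in Tris-HCl pH 7.5, 30 mM MgCl2, TCEP, EGTA, BSA; 2 uM VEPPL-pS-QETFS phosphopeptide was added for 5 min, quenched with formic acid, and dephosphorylated product quantified by RapidFire MS.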
# [3] = Primary qHTS for inhibitors of La Crosse Virus (LACV) - induced cell death in SH-SY5Y cells (AID 1508616);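 also: top concentration of the series differs between compounds; higher means more rescue of cells from virus-induced death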
# In short: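 Readout was luminescence from ATPLite 1step added after a 6-day LACV infection (0.01 MOI) of SH-SY5Y cells that had received pin-transferred compound 24 hr after seeding.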
# [4] = Primary qHTS for small molecule stabilizers of the endoplasmic reticulum resident proteome: Secreted ER Calcium Modulated Protein (SERCaMP) assay (AID 1508630)
# In short: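 GLuc-SERCaMP-expressing SH-SY5Y cells, pretreated 16 h with compound, are challenged with thapsigargin to empty ER calcium stores; after 4 h, coelenterazine is added directly to the medium and luminescence is imaged.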
# [5] = A High-Content qHTS Against Drug Library for the Identification of Small Molecules that Inhibit DYT1 Early Onset Primary Dystonia-Associated Cell Pathology (AID 1645839; calls by dose curve; also: potency is read from the fitted curve at half-maximal effect; as to % pathology change, negative = correction: series mostly up to about 46 µM)
# In short: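 Readout: %pathology, the punctate EGFP-TorsinA distribution from imaging, as the primary channel and cell count as the toxicity counterscreen. HEK293 Flp-In cells expressing delE TorsinA were induced with tetracycline and treated with compound for 48 h.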
# [6] = molecular target: Protein phosphatase 1D (Homo sapiens) (UniProt O15297); test: Rhodamine-PBP qHTS Assay for Modulators of WT P53-Induced Phosphatase 1 (WIP1) (AID 1347425)
# In short: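 WIP1 (5 nM final) was preincubated with compound for 1 hour at room temperature. It then dephosphorylated 10 uM VEPPL-pS-QETFS peptide in Tris-HCl pH 7.5 with 30 mM MgCl2. Released Pi was detected by 10 uM Rh-PBP fluorescence (ex 525/em 598 nm) read at 1-min intervals for 11 min, as delta f1 - f0.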
# [7] = molecular target: Calcium and integrin-binding protein 1 (Homo sapiens) (UniProt Q99828); test: Primary qHTS for Identification of Calcium Integrin Binding Protein 1 (CIB1) Competitor (AID 1508620);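 also: GST tagged CIB1 binding a fluorescein labelled alphaIIb integrin peptide tracer; top concentration of the series differs between compounds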
# In short: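 Fluorescence polarization competition: CIB1-GST (1 uM final) preincubated with compound 15 min at room temperature, then FITC-labeled alphaIIb peptide (100 nM final) added for another 15 min. Polarization read at Ex 480/Em 540.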
# [8] = Confirmatory qHTS for small molecule stabilizers of the endoplasmic reticulum resident proteome: Secreted ER Calcium Modulated Protein (SERCaMP) assay (AID 1508628); also: nearly all actives have a fitted effect of over 40% in size; also: potency is read from the fitted curve at half-maximal effect
# In short: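 We seeded SH-SY5Y-GLuc-SERCaMP cells, added compounds (three concentrations in the primary run, eleven up to 76.6 uM in confirmation), incubated 16 h, depleted ER calcium with thapsigargin, and read luciferase 4 h later.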
# [9] = Cell Viability qHTS for small molecule stabilizers of the endoplasmic reticulum resident proteome (AID 1508629); conditions: cell viability counter-screen, 100 nM thapsigargin for final 4 h;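 also: human SH-SY5Y neuroblastoma cells carrying the GLuc-SERCaMP reporter; compound exposure about 46 h in total before the viability read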
# [10] = molecular target: Calcium and integrin-binding protein 1 (Homo sapiens) (UniProt Q99828); test: Confirmatory qHTS for Identification of Calcium Integrin Binding Protein 1 (CIB1) Competitor (AID 1508617); also: nearly all actives have a fitted effect of over 65% in size
# In short: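 FP competition: CIB1-GST (1 uM final) in 5 mM HEPES pH 7.4, 125 mM NaCl, 5 mM CaCl2, 0.01% Tween20 preincubated 15 min RT with compounds (up to 114 uM), then FITC-alphaIIb peptide (100 nM), 15 min RT; Ex 480/Em 540.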
# Calcium and integrin-binding protein 1 (Homo sapiens), sequence (Q99828 whole entry, looked up): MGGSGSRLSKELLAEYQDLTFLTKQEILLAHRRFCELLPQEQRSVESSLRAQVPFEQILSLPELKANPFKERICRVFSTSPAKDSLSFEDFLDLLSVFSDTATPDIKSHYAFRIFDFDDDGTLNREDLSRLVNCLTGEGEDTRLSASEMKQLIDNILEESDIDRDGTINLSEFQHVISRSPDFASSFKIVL
# Protein phosphatase 1D (Homo sapiens), sequence (O15297 whole entry, looked up): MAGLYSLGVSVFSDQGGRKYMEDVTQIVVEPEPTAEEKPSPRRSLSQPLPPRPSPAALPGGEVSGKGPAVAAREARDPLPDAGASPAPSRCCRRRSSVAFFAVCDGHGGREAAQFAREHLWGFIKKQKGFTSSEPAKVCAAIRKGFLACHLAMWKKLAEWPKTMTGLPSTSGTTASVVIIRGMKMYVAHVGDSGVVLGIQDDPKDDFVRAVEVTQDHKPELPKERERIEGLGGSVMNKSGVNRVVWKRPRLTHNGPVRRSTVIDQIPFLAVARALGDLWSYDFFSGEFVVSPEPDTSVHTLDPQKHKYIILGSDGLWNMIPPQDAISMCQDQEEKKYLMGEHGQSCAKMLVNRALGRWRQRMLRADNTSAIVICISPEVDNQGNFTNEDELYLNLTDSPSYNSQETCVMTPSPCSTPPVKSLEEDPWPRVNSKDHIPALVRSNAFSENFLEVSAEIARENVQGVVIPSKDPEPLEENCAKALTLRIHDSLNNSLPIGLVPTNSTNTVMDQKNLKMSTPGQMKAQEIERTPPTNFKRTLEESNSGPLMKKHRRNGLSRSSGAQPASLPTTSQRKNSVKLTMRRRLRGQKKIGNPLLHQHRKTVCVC
compound,measurement,setting,value
CO/N=C(/C(=O)N[C@@H]1C(=O)N2C(C(=O)O)=C(Cn3nnc(C)n3)CS[C@H]12)c1csc(N)n1,Potency,[1],inactive
same,Potency,[2],inactive
same,outcome,[3],inactive
same,Potency,[4],inactive
same,Potency,[5],inactive
Oc1ccccc1,Potency,[1],inactive
same,Potency,[2],inactive
same,outcome,[3],inactive
same,Potency,[5],inactive
COC(=O)c1c(Cl)c(Cl)c(C(=O)OC)c(Cl)c1Cl,Potency,[1],inactive
same,outcome,[6],inactive
same,outcome,[3],inactive
same,Potency,[7],inactive
same,Potency,[8],inactive
same,max response,[9],10.1%
same,Potency,[5],inactive
CCN1CCN(c2cc(-c3ccc(F)cc3)c3c(n2)CCCCCC3)CC1,Potency,[1],inactive
same,outcome,[6],inactive
same,outcome,[3],inactive
same,Potency,[7],inactive
same,Potency,[4],inactive
C[N+]1(C)CCC(OC(=O)C(O)(c2ccccc2)C2CCCC2)C1 (configuration not stated),Potency,[1],inactive
same,Potency,[2],inactive
same,outcome,[3],inactive
same,Potency,[7],inactive
same,Potency,[5],inactive
CC(=O)OCC[N+](C)(C)C,Potency,[1],inactive
same,outcome,[6],inactive
same,outcome,[3],inactive
same,Potency,[7],inactive
same,Potency,[4],inactive
same,Potency,[5],inactive
CCN(CC)CCN,Potency,[1],inactive
same,outcome,[6],inactive
same,outcome,[3],inactive
same,Potency,[7],inactive
same,Potency,[4],inactive
same,Potency,[5],inactive
COC(=O)C1=C(C)NC(COC(N)=O)=C(C(=O)OC(C)C)C1c1cccc(Cl)c1Cl (configuration not stated),Potency,[1],inactive
same,Potency,[2],inactive
same,Potency,[7],inactive
same,Potency,[4],inactive
CN(C)CCCOC1(Cc2ccccc2)CCCCCC1,Potency,[1],inactive
same,Potency,[2],inactive
same,outcome,[3],inactive
same,Potency,[5],inactive
CCOc1c(N2CCOCC2)cnn(C)c1=O,Potency,[1],inactive
same,Potency,[2],inactive
same,Potency,[7],inactive
same,Potency,[5],inactive
Cc1cccc(N(C)C(=S)Oc2ccc3c(c2)CCC3)c1,Potency,[1],inactive
same,Potency,[2],inactive
same,Potency,[7],inactive
same,Potency,[4],inactive
same,Potency,[5],inactive
O=C(O)c1ccccc1S,Potency,[1],inactive
same,Potency,[2],inactive
same,outcome,[3],inactive
same,Potency,[7],inactive
same,Potency,[5],inactive
CC(=O)CC/C=C(\C)CC/C=C(\C)CC/C=C(\C)CCC=C(C)C,Potency,[1],inactive
same,Potency,[2],inactive
same,Potency,[7],inactive
same,Potency,[5],inactive
C[N+]1(CC2COC(c3ccccc3)(c3ccccc3)O2)CCCCC1 (configuration not stated),Potency,[1],inactive
same,outcome,[6],inactive
same,outcome,[3],inactive
same,Potency,[7],inactive
same,Potency,[4],inactive
CC(=O)N[C@@H](CO)C(=O)N[C@@H](CC(=O)O)C(=O)N[C@@H](CCCCN)C(=O)N1CCC[C@H]1C(=O)O (Ac-SDKP-OH),Potency,[1],inactive
same,Potency,[2],inactive
same,outcome,[3],inactive
same,Potency,[7],inactive
same,Potency,[4],inactive
same,Potency,[5],inactive
CCCC(=O)Nc1ccc(O)c(C(C)=O)c1,Potency,[1],inactive
same,outcome,[6],inactive
same,outcome,[3],inactive
same,Potency,[7],inactive
same,Potency,[8],inactive
same,max response,[9],11.5%
same,Potency,[5],inactive
COC(=O)[C@H]1[C@H]2C[C@@H]3c4[nH]c5cc(OC)ccc5c4CCN3C[C@H]2C[C@@H](OC(=O)/C=C/c2ccc(O)c(OC)c2)[C@@H]1OC,Potency,[1],inactive
same,outcome,[6],inactive
same,outcome,[3],inactive
same,Potency,[7],inactive
same,Potency,[8],20 µM (active)
O=C(O)Cc1ccccc1Oc1ccc(Cl)cc1Cl,Potency,[1],inactive
same,outcome,[6],inactive
same,outcome,[3],inactive
same,Potency,[7],inactive
same,Potency,[4],inactive
same,Potency,[5],inactive
CCCc1ncc(C(=O)O)s1,Potency,[1],inactive
same,outcome,[6],inactive
same,outcome,[3],inactive
same,Potency,[7],inactive
same,Potency,[4],inactive
same,Potency,[5],inactive
Cc1c(F)cc2c(=O)c(C(=O)O)cn3c2c1CCC3C (configuration not stated),Potency,[1],inactive
same,outcome,[6],inactive
same,outcome,[3],inactive
same,Potency,[7],inactive
same,Potency,[4],inactive
same,Potency,[5],inactive
O=[N+]([O-])c1nccn1CO[C@@H](CO)[C@H](O)CO,Potency,[1],inactive
same,outcome,[6],inactive
same,outcome,[3],inactive
same,Potency,[7],inactive
same,Potency,[4],inactive
same,Potency,[5],inactive
COC(=O)c1cc(Cl)ccc1NS(=O)(=O)C(F)(F)F,Potency,[1],inactive
same,Potency,[2],inactive
same,Potency,[10],inactive
same,Potency,[5],inactive
CC(CC1c2ccccc2CCc2ccccc21)CN(C)C (configuration not stated),Potency,[1],inactive
same,outcome,[6],inactive
same,outcome,[3],inactive
same,Potency,[7],inactive
Cc1ncc(CO)c(CO)c1O,Potency,[1],inactive
same,Potency,[2],inactive
same,outcome,[3],inactive
same,Potency,[4],inactive
same,Potency,[5],inactive
CCCCCCCCCCCCCCCC[N+](C)(C)Cc1ccccc1,Potency,[1],23.6 µM (active)
same,outcome,[6],inactive
same,outcome,[3],inactive
same,Potency,[7],inactive
same,Potency,[4],inactive
same,Potency,[5],22.4 µM (active)
C[C@@H]1C[C@H]2[C@@H]3CCC4=CC(=O)C=C[C@]4(C)[C@@]3(F)[C@@H](O)C[C@]2(C)[C@@]1(O)C(=O)COC(=O)c1ccncc1,Potency,[1],inactive
same,outcome,[6],inactive
same,outcome,[3],inactive
same,Potency,[7],inactive
same,Potency,[4],inactive
same,Potency,[5],inactive
NS(=O)(=O)c1cc2c(cc1Cl)CN(C1CCCCC1)C2=O,Potency,[1],inactive
same,Potency,[2],inactive
same,outcome,[3],inactive
same,Potency,[4],inactive
same,Potency,[5],inactive
NCC[C@H](O)C(=O)N[C@@H]1C[C@H](N)[C@@H](O[C@H]2O[C@H](CN)[C@@H](O)[C@H](O)[C@@H]2O)[C@H](O)[C@@H]1O[C@H]1O[C@H](CO)[C@@H](O)[C@H](N)[C@@H]1O,"activity change, negative = inhibition",[1],-1.93% [at 0.727 µM]
same,"activity change, negative = inhibition",[2],3.64% [at 0.505 µM]
same,activity change,[3],4.33% [at 0.0343 µM]
same,"activity change, negative = inhibition",[7],3.05% [at 1.07 µM]
same,"% pathology change, negative = correction",[5],-0.271% [at 0.369 µM]
COc1cc(C(=O)NC2CCCNC2)cc(OC)c1OC (configuration not stated),Potency,[1],inactive
same,Potency,[2],inactive
same,outcome,[3],inactive
same,Potency,[7],inactive
same,Potency,[4],inactive
same,Potency,[5],inactive
